Laboratory results taken from PubChem BioAssay (EPA / NIEHS).
Activity calls are given as the source filed them. How the source made its calls: active means hit-call score of the fitted dose curve at least 0.9, where 1 is the maximum; inactive means score below 0.9.

Assays:
[1] = BSK_KF3CT_SRB: Viability Assessment in the BioMAP Diversity Plus: KF3CT Assay (AID 2283069); settings: primary human keratinocytes with fibroblasts
Summary of the method: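 Overt cytotoxicity is assessed as total protein by sulforhodamine B staining in parallel human skin co-cultures at 24 h after dosing. DMSO serves as negative control and baseline.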

[2] = read-out: TIMP metallopeptidase inhibitor 2 (TIMP2), TIMP2 (gene 7077); assay: BSK_KF3CT_TIMP2: BioMAP Diversity Plus: KF3CT Assay for TIMP metallopeptidase inhibitor 2 (TIMP2) Biomarker Activity (AID 2283071); settings: primary human keratinocytes with fibroblasts; actives raise or lower the signal
Summary of the method: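 Measurements come from ELISA detection of TIMP-2 at 24 hours in a dosed human keratinocyte and foreskin fibroblast co-culture. DMSO serves as negative control and baseline.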

[3] = read-out: Transforming growth factor beta 1 (TGFb1), TGFB1 (gene 7040); assay: BSK_KF3CT_TGFb1: BioMAP Diversity Plus: KF3CT Assay for Transforming growth factor beta 1 (TGFb1) Biomarker Activity (AID 2283072); settings: primary human keratinocytes with fibroblasts; actives raise or lower the signal
Summary of the method: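 TGF-b1 ELISA on a 24 h dosed co-culture of human keratinocytes and foreskin fibroblasts; cytotoxicity tracked in parallel cultures by SRB staining.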

[4] = read-out: C-C motif chemokine 2 (Homo sapiens) (UniProt P13500); assay: BSK_KF3CT_MCP1: BioMAP Diversity Plus: KF3CT Assay for Monocyte Chemoattractant Protein 1 (MCP1/CCL2) Biomarker Activity (AID 2283073); settings: primary human keratinocytes with fibroblasts; actives raise or lower the signal
Summary of the method: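 ELISA read-out of MCP-1, 24 h post-dose, in primary human skin keratinocytes co-cultured with fibroblasts. Parallel SRB staining monitors cytotoxicity; changes fitted both directions relative to DMSO.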

[5] = read-out: Matrix Metallopeptidase 9 (MMP9), MMP9 (gene 4318); assay: BSK_KF3CT_MMP9: BioMAP Diversity Plus: KF3CT Assay for Matrix Metallopeptidase 9 (MMP9) Biomarker Activity (AID 2283074); settings: primary human keratinocytes with fibroblasts; actives raise or lower the signal;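 on AC50: MMP9 protein level quantified by ELISA in the co-culture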
Summary of the method: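 Values come from bidirectional fitting relative to DMSO of MMP-9 levels, which were measured by ELISA. Measurements were taken 24 h after chemical dosing of a keratinocyte and foreskin fibroblast co-culture.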

[6] = read-out: urokinase plasminogen activator (uPA), PLAU (gene 5328); assay: BSK_KF3CT_uPA: BioMAP Diversity Plus: KF3CT Assay for urokinase plasminogen activator (uPA) Biomarker Activity (AID 2283075); settings: primary human keratinocytes with fibroblasts; actives raise or lower the signal
Summary of the method: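 Values derive from bidirectional fitting against DMSO controls. Keratinocyte/foreskin fibroblast co-cultures received chemical; 24 h later uPA was detected by ELISA, with SRB total-protein staining in parallel wells for overt cytotoxicity.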

CD40, CD40 (gene 958) [7] = assay: BSK_LPS_CD40: BioMAP Diversity Plus: LPS Assay for CD40 Biomarker Activity (AID 2283076); settings: primary human HUVEC with PBMC; actives raise or lower the signal
Summary of the method: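 In the LPS system of human endothelial cells with peripheral blood mononuclear cells, CD40 levels were read by ELISA 24 h post-treatment. Signal changes in either direction were fitted against the DMSO baseline, with parallel SRB protein staining.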

[8] = read-out: E-selectin (Homo sapiens) (UniProt P16581); assay: BSK_LPS_Eselectin: BioMAP Diversity Plus: LPS Assay for Eselectin Biomarker Activity (AID 2283077); settings: primary human HUVEC with PBMC; actives raise or lower the signal
Summary of the method: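 E-selectin ELISA on LPS-stimulated endothelial cell/PBMC co-cultures, read 24 h post-treatment; gains and losses fitted against DMSO. Parallel SRB staining (0.1% SRB after 10% TCA fixation, 560 nm) flags overt cytotoxicity.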

[9] = read-out: Interleukin-8 (IL8), CXCL8 (gene 3576); assay: BSK_LPS_IL8: BioMAP Diversity Plus: LPS Assay for Interleukin-8 (IL8) Biomarker Activity (AID 2283078); settings: primary human HUVEC with PBMC; actives raise or lower the signal
Summary of the method: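 ELISA read-out of IL-8 after 24 h chemical treatment of LPS-activated endothelial/PBMC human primary co-cultures. Changes either up or down relative to DMSO; overt cytotoxicity checked by sulforhodamine B staining in parallel wells.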

[10] = BSK_LPS_SRB: Viability Assessment in the BioMAP Diversity Plus: LPS Assay (AID 2283079); settings: primary human HUVEC with PBMC;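 further: total protein by sulforhodamine B absorbance as a cytotoxicity measure; measured one day after compound addition; fitted in both directions against DMSO so loss or gain of signal counts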
Summary of the method: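 SRB viability endpoint: cells fixed with 10% TCA, stained with 0.1% SRB, read at 560 nm, 24 h post-dose. HUVEC/PBMC co-culture; signal change in either direction scored relative to DMSO.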

[11] = read-out: Interleukin-1 alpha (IL1a), IL1A (gene 3552); assay: BSK_LPS_IL1a: BioMAP Diversity Plus: LPS Assay for Interleukin-1 alpha (IL1a) Biomarker Activity (AID 2283080); settings: primary human HUVEC with PBMC; actives raise or lower the signal
Summary of the method: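 Readout is IL-1a level by ELISA, 24 h post-dose, fitted as gain or loss relative to DMSO. System: LPS-activated human primary co-culture of vascular endothelium and peripheral blood mononuclear cells, with parallel SRB total-protein cytotoxicity.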

[12] = read-out: Monocyte Chemoattractant Protein-1 (MCP1), CCL2 (gene 6347); assay: BSK_LPS_MCP1: BioMAP Diversity Plus: LPS Assay for Monocyte Chemoattractant Protein-1 (MCP1) Biomarker Activity (AID 2283081); settings: primary human HUVEC with PBMC; actives raise or lower the signal
Summary of the method: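 Secreted MCP-1 read by ELISA at 24 h post-dosing in an LPS-activated co-culture of endothelial cells with peripheral blood mononuclear cells. Fits run in both directions, DMSO as baseline; parallel SRB staining tracks overt cytotoxicity.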

[13] = BSK_LPS_PGE2: BioMAP Diversity Plus: LPS Assay for Prostaglandin E2 (PGE2) Biomarker Activity (AID 2283082); settings: primary human HUVEC with PBMC; actives raise or lower the signal
Summary of the method: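 Primary human endothelial cells and blood mononuclear cells, co-cultured with LPS, receive test chemical; PGE2 ELISA follows at 24 h, with SRB-stained parallel cultures flagging cytotoxicity.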

[14] = read-out: Macrophage colony-stimulating factor (MCSF), CSF1 (gene 1435); assay: BSK_LPS_MCSF: BioMAP Diversity Plus: LPS Assay for Macrophage colony-stimulating factor (MCSF) Biomarker Activity (AID 2283083); settings: primary human HUVEC with PBMC; actives raise or lower the signal
Summary of the method: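 Bidirectional fitting against DMSO was applied to M-CSF levels read by ELISA at 24 h post-dose. The system pairs human umbilical vein endothelium with peripheral blood mononuclear cells; parallel SRB staining tracked cytotoxicity.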

[15] = read-out: Tissue Factor, F3 (gene 2152); assay: BSK_LPS_TissueFactor: BioMAP Diversity Plus: LPS Assay for Tissue Factor Biomarker Activity (AID 2283084); settings: primary human HUVEC with PBMC; actives raise or lower the signal
Summary of the method: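 Compound was added to an endothelial cell/PBMC co-culture, and after 24 h tissue factor (CD142) was read by ELISA. Gain or loss of signal was fitted against a DMSO baseline, and parallel SRB staining (560 nm) tracked overt cytotoxicity.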

[16] = read-out: Tumor necrosis factor (Homo sapiens) (UniProt P01375); assay: BSK_LPS_TNFa: BioMAP Diversity Plus: LPS Assay for Tumour Necrosis Factor alpha (TNFa) Biomarker Activity (AID 2283085); settings: primary human HUVEC with PBMC; actives raise or lower the signal;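 on AC50: TNFa protein level quantified by ELISA in the co-culture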
Summary of the method: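 ELISA-based TNFa endpoint in a human endothelial–PBMC co-culture sampled 24 h post-exposure. Curves were fitted in both directions using DMSO as baseline of activity.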

[17] = read-out: Vascular cell adhesion molecule 1 (VCAM1), VCAM1 (gene 7412); assay: BSK_LPS_VCAM1: BioMAP Diversity Plus: LPS Assay for Vascular cell adhesion molecule 1 (VCAM1) Biomarker Activity (AID 2283086); settings: primary human HUVEC with PBMC; actives raise or lower the signal
Summary of the method: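 Measured by ELISA: VCAM-1 in LPS-activated HUVEC/PBMC co-cultures 24 h after treatment. Values reflect bidirectional fitting with DMSO as baseline.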

CD38, CD38 (gene 952) = assay: BSK_SAg_CD38: BioMAP Diversity Plus: SAg Assay for CD38 Biomarker Activity (AID 2283087); settings: primary human HUVEC with PBMC; actives raise or lower the signal
Summary of the method: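 Measures CD38 on a human endothelial/PBMC co-culture driven by SEB and TSST-1, 24 h after compound exposure, using ELISA with fluorescence detection; DMSO defines baseline for bidirectional curve fitting.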

CD40, CD40 (gene 958) [18] = assay: BSK_SAg_CD40: BioMAP Diversity Plus: SAg Assay for CD40 Biomarker Activity (AID 2283088); settings: primary human HUVEC with PBMC; actives raise or lower the signal
Summary of the method: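 CD40 is measured by fluorescence ELISA in an endothelial/PBMC primary human co-culture at 24 h post-dose. Fitting is bidirectional, DMSO baseline. Parallel SRB staining (560 nm) flags cytotoxicity.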

[19] = read-out: Interleukin-1 alpha (IL1a), IL1A (gene 3552); assay: BSK_KF3CT_IL1a: BioMAP Diversity Plus: KF3CT Assay for Interleukin-1 alpha (IL1a) Biomarker Activity (AID 2283070); settings: primary human keratinocytes with fibroblasts; actives raise or lower the signal
Summary of the method: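 Readout is IL-1a level by ELISA, compared bidirectionally with DMSO as baseline. Cells: human keratinocytes co-cultured with foreskin fibroblasts, harvested 24 h post-dose.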

Measured: AC50

Chain of Tumor necrosis factor (Homo sapiens) (P01375 whole entry, looked up): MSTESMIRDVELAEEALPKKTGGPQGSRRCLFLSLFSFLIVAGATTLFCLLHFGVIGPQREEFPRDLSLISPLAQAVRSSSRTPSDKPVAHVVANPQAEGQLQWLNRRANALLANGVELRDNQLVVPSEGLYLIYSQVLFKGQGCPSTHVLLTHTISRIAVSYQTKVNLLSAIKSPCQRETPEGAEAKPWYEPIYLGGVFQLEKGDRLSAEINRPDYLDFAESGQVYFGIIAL
Chain of E-selectin (Homo sapiens) (P16581 whole entry, looked up): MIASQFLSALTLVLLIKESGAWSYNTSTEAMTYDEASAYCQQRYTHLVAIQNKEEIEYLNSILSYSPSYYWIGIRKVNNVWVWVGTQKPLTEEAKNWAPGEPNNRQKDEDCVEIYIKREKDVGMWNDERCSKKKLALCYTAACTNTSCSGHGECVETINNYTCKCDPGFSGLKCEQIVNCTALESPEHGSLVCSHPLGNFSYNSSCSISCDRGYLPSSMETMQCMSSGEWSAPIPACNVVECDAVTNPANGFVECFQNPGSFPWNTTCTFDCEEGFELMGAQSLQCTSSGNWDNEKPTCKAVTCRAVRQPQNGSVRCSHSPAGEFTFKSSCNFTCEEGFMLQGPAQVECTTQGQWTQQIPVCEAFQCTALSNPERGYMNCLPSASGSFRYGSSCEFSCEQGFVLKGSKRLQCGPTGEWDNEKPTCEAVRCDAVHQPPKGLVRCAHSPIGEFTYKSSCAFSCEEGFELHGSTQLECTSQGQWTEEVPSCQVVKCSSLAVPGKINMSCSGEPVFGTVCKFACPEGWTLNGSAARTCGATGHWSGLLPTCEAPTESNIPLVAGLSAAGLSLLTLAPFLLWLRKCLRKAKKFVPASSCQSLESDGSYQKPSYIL

O=[N+]([O-])c1ccc(Cl)c(Cl)c1
not listed: [19]
inactive: all other assays above

CC(Cl)CN(C)C (stereo not given)
active: [5] 88.9 nM
not listed: [19]
inactive: all other assays above

CC(C)(C)OOC(C)(C)C
not listed: [5] | [6]
inactive: all other assays above

CC(Cc1ccc(OCC(=O)O)cc1)NCC(O)c1csc(C(F)(F)F)n1 (stereo not given)
not listed: [19]
inactive: all other assays above

CCOP(=S)(Oc1ccc([N+](=O)[O-])cc1)c1ccccc1 (stereo not given)
active: [14] 13.7 µM | [16] 2.84 µM | CD38, CD38 (gene 952) 14.2 µM | CD40, CD40 (gene 958) [18] 14 µM
not listed: [19]
inactive: all other assays above

CCNc1nc(Cl)nc(NC(C)(C)C)n1
active: [16] 5.47 µM | CD38, CD38 (gene 952) 7.93 µM | CD40, CD40 (gene 958) [18] 20 µM
not listed: [5] | [6]
inactive: all other assays above

OCC1CO1 (stereo not given)
not listed: [5] | [6]
inactive: all other assays above
